Results on 30 compounds are retold here after PubChem BioAssay AID999 (SRMLSC, 2007).

A number with no mark means an inactive call. Active and inactive are the calls of the source.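 The calls were made as follows: active = viability at or below 21.59%, 3 SD under the median of tested compounds; inactive = the rest.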

As usually defined, the viability is a read-out of living cells in per cent, often relative to untreated cells.

The assay is described as follows: viability loss in PTEN-deleted cells – cell-based, validation, diverse DP compound set (AID 999).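 Also: 100% = median luminescence of untreated cell control wells and 0% = no signal.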 To be noted: HCT116 PTEN-null viability, CellTiter-Glo, 60 h; at 10 µM; hits give low values. A general note: In ATP-based viability assays light output follows the ATP content of the culture.
With `NS(=O)(=O)c1cc(C(=O)O)c(NCc2ccco2)cc1Cl`, the viability is 104%.

Turning to `CC12CC3(O)OC(O1)C1(COC(=O)c4ccccc4)[C@@H]3CC21O[C@@H]1O[C@H](CO)[C@@H](O)[C@H](O)[C@H]1O`, the viability is 95.3%. As for `C[C@]12CCC(=O)C=C1CC[C@@H]1[C@@H]2[C@@H](O)C[C@@]2(C)[C@H]1CC[C@]2(O)C(=O)CO`, the viability is 99.2%.

For `O=c1[nH]c(=O)n(C2CCCO2)cc1F` (stereo not given), the viability is 101%. Under `COc1ccc(-c2cc(C(=O)O)no2)cc1` stands 97.7%; under `CCC(C)C(O)C(C)C(=O)C(C)/C=C(\C)CC(C)C1OC(=O)C1CC` (stereo not given), 97.1%.

On to `CC(=O)N[C@H]1C(O[C@@H]2O[C@H](C[C@@H](O)[C@H]3O[C@@H](N4CCC(=O)NC4=O)[C@H](O)[C@@H]3O)[C@H](O)[C@H](O)[C@H]2NC(=O)/C=C/CCCCCCCCCCC(C)C)OC(CO)[C@@H](O)[C@@H]1O` (stereo not given in full), for which the viability was 52.8%.

For `CN=C(NC#N)NCCSCc1nc[nH]c1C`, the viability was 99.4%. In the case of `C=C1CC[C@H](O)C/C1=C/C=C1\CCC[C@]2(C)[C@@H]([C@H](C)CCCC(C)C)CC[C@@H]12` it was 92.4%; in that of `C[C@]12CC[C@@H]3c4ccc(O)cc4CC[C@H]3[C@@H]1CC[C@H]2O`, 93.3%. In the case of `C=C(C)C1CC=C(C)C(O)C1` (stereo not given) it was 89.2%; in that of `COC(=O)c1cc2c(s1)-c1ccccc1OC2`, 97.4%; in that of `COc1ccc(CC(N)C(=O)N[C@H]2[C@@H](O)[C@H](n3cnc4c(N(C)C)ncnc43)O[C@@H]2CO)cc1` (stereo not given in full), 5.97% (active). Under `CO/N=C(\C(=O)N[C@@H]1C(=O)N2C(C(=O)O)=C(COC(C)=O)CS[C@H]12)c1csc(N)n1` stands 89.4%; under `O=c1[nH]cnc2ccccc12`, 82.7%; under `COc1c(C)c2c(c(O)c1C/C=C(\C)CCC(=O)O)C(=O)OC2`, 40.1%. Consider `CC(C)C[C@@H](NC(=O)[C@@H](O)[C@H](N)Cc1ccccc1)C(=O)O`, for which the viability is 94.5%.

In the case of `c1ccc2nc3ccccc3cc2c1`, the viability is 99.8%.

Take `C=C1OC(CO)(n2cnc3c(N)ncnc32)C(O)C1O` (stereo not given): the viability was 92.8%. Under `COc1cc([C@@H]2c3cc4c(cc3[C@H](O)[C@H]3COC(=O)[C@H]23)OCO4)cc(OC)c1OC` stands 24.6%; under `Cc1cc(CC(=O)O)n(C)c1C(=O)c1ccc(Cl)cc1`, 95.5%; under `CCC[C@@H]1C[C@@H](C(=O)NC(C(C)Cl)[C@H]2O[C@H](SC)[C@H](O)[C@@H](O)[C@H]2O)N(C)C1` (stereo not given in full), 100%. In the case of `Clc1ccc2ncnc(NCc3ccc4c(c3)OCO4)c2c1` it was 83.1%. As to `Nc1nc2ncc(CNc3ccc(C(=O)NC(CCC(=O)O)C(=O)O)cc3)nc2c(=O)[nH]1` (stereo not given), the viability is 99.5%.

As for `COc1ccc(C2CNC(=O)C2)cc1OC1CCCC1` (stereo not given), the viability is 96.5%. In the case of `CC(C)CC(=O)N[C@H](C(=O)N[C@H](C(=O)N[C@@H](CC(C)C)[C@@H](O)CC(=O)N[C@@H](C)C(=O)N[C@@H](CC(C)C)[C@@H](O)CC(=O)O)C(C)C)C(C)C` it was 98.2%. In the case of `Cc1cc2c(C(C)C)c(O)c(O)c(C=O)c2c(O)c1-c1c(C)cc2c(C(C)C)c(O)c(O)c(C=O)c2c1O` it was 13% (active); in that of `[O][C@H]1[C@@H](O)[C@@H](CO)O[C@@H](O[C@@H]2[C@@H]3OC[C@H]2O[C@H](O[C@@H]2[C@@H](O)[C@H](C[C@@H]4[C@@H]5OC[C@H]4O[CH][C@@H]5O)O[C@H](CO)[C@@H]2OS(=O)(=O)O)[C@@H]3OS(=O)(=O)O)[C@@H]1O`, 100%.

`CO[C@@H]1[C@@H](OC(N)=O)[C@@H](O)[C@H](Oc2ccc3c(O)c(NC(=O)c4ccc(O)c(CC=C(C)C)c4)c(=O)oc3c2C)OC1(C)C`: the viability is 88%. Under `C[C@H](CS)C(=O)N1CCC[C@H]1C(=O)O` stands 93.9%.
